Data as given in PubChem BioAssay (NCI).
About 79,000 compounds went through this panel and 15% of them were active in at least one assay; those are over-represented in the sample as a whole. The source made the active and inactive calls. No stated cut-off is given here; in the data, active means growth inhibition above about 70%; inactive means the rest.

Assays:
[1] = NCI Yeast Anticancer Drug Screen. Data for the mec2-1 strain (AID 157); details: S. cerevisiae mec2-1 strain, hits give high values
Outline: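 Test agents were screened against the mec2-1 yeast strain, with defined DNA repair or cell cycle alteration. Growth was scored as inhibition against vehicle-only controls.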

[2] = NCI Yeast Anticancer Drug Screen. Data for the rad14 strain (AID 159);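 further: 0% = growth of vehicle-treated control cultures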; details: S. cerevisiae rad14 strain growth inhibition, hits give high values
Outline: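 Here, inhibition of yeast growth was measured after compound exposure, using a strain with a genetic defect in DNA damage repair and vehicle-treated cultures as the reference.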

[3] = NCI Yeast Anticancer Drug Screen. Data for the CLN2oe strain (AID 163);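 further: 0% = growth of vehicle-only control cultures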; details: S. cerevisiae CLN2oe strain, hits give high values
Outline: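 Here, growth inhibition in a cell-cycle-altered yeast strain after compound exposure was quantified against vehicle control growth.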

[4] = NCI Yeast Anticancer Drug Screen. Data for the cln2 rad14 strain (AID 165);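 further: 0% = growth equal to vehicle treated cultures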; details: S. cerevisiae cln2 rad14 strain, hits give high values
Outline: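 Growth of compound-exposed yeast (cln2 rad14 genotype) measured and expressed as inhibition relative to vehicle.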

[5] = NCI Yeast Anticancer Drug Screen. Data for the bub3 strain (AID 167); details: S. cerevisiae bub3 mutant strain, hits give high values
Outline: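 Whole-cell yeast assay. The mutant strain was incubated with compounds, and growth inhibition was determined by comparison with vehicle-treated cells.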

[6] = NCI Yeast Anticancer Drug Screen. Data for the wt2 strain (AID 169);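 further: 0% = growth of vehicle-treated yeast cultures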; details: S. cerevisiae wt2 strain growth inhibition, hits give high values
Outline: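 Genetically defined yeast strains from a DNA-repair/cell-cycle panel were used. Compound-exposed yeast growth was measured, and the inhibition was calculated relative to vehicle treatment.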

[7] = NCI Yeast Anticancer Drug Screen. Data for the mlh1 strain (AID 171);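 further: 0% = growth of vehicle-treated control cultures of the same strain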; details: S. cerevisiae mlh1 strain growth inhibition, hits give high values
Outline: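 Here the genetically defined yeast mutant is grown with each compound, and the extent to which its growth falls below that of vehicle-exposed cells is reported.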

[8] = NCI Yeast Anticancer Drug Screen. Data for the sgs1 strain (AID 173);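 further: 0% = growth of vehicle-only control cultures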; details: S. cerevisiae sgs1 mutant, hits give high values
Outline: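 Relative growth inhibition, referenced to vehicle, was determined in a yeast strain with a defined alteration affecting DNA damage repair or cell cycle control after compound exposure.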

[9] = NCI Yeast Anticancer Drug Screen. Data for the mlh1 rad18 strain (AID 175); details: S. cerevisiae mlh1 rad18 strain growth inhibition, hits give high values
Outline: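 In this whole-cell yeast screen, a strain with altered DNA damage repair is challenged with compound, and its growth is measured against matched vehicle-treated controls.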

[10] = NCI Yeast Anticancer Drug Screen. Data for the rad18 strain (AID 177); details: S. cerevisiae rad18 mutant growth inhibition, hits give high values
Outline: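 Screen uses a yeast strain with a defined lesion in DNA damage repair; compound effect is read as loss of growth compared to untreated vehicle cultures.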

[11] = NCI Yeast Anticancer Drug Screen. Data for the rad52 strain (AID 147);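 further: 0% = growth of vehicle-treated control cultures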; details: S. cerevisiae rad52 mutant growth inhibition, hits give high values
Outline: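 Measured: yeast growth inhibition. System: strain with a defined DNA damage repair alteration. Reference: vehicle-treated control cultures.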

[12] = NCI Yeast Anticancer Drug Screen. Data for the wt1 strain (AID 149);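 further: 0% = growth of vehicle-treated wt1 cultures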; details: S. cerevisiae wt1 strain (SPY 50644) growth inhibition, hits give high values
Outline: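 Measured: growth of wt1 yeast under compound versus vehicle treatment, reported as inhibition.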

[13] = NCI Yeast Anticancer Drug Screen. Data for the rad50EPP+ strain (AID 151);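 further: 0% = growth of vehicle-treated control cultures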; details: S. cerevisiae rad50 mutant strain, hits give high values
Outline: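 One strain with a rad50 alteration (rad50EPP+) was compound-treated, its growth then compared to that of vehicle controls.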

[14] = NCI Yeast Anticancer Drug Screen. Data for the mgt1 strain (AID 153); details: S. cerevisiae mgt1 mutant growth inhibition, hits give high values
Outline: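 After exposure of the mgt1 yeast mutant to compound, growth was measured and reported as inhibition compared with vehicle controls.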

[15] = NCI Yeast Anticancer Drug Screen. Data for the rad50 strain (AID 155);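 further: 0% = growth of vehicle-only cultures of the same strain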; details: S. cerevisiae rad50 strain growth inhibition, hits give high values
Outline: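 Growth of the mutant yeast was measured after compound exposure and referenced to vehicle-treated cultures.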

[16] = NCI Yeast Anticancer Drug Screen. Data for the sgs1 mgt1 strain (AID 161);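 further: 0% = growth of cultures given vehicle only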; details: S. cerevisiae sgs1 mgt1 strain, hits give high values
Outline: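 Inhibition of yeast growth, normalised to vehicle-treated controls, is reported for a strain bearing genetic alterations in DNA damage repair.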

[17] = at 5.0 µM (retest, dose inferred, filed as 0.5)
[18] = at 50.0 µM (retest, dose inferred, filed as 5.0)

Measured: growth inhibition

CCN(CC)CC(=O)c1ccc2cc(Cl)c3ccccc3c2c1
active: [1]; at 11.0 µM 99% | [1]; at 33.0 µM 99% | [1]; [18] 99% | [1]; at 50.0 µM 99.2% | [1]; at 100.0 µM 99% | [2]; at 11.0 µM 99% | [2]; at 33.0 µM 99% | [2]; at 100.0 µM 99% | [3]; at 11.0 µM 99% | [3]; at 33.0 µM 98% | [3]; at 100.0 µM 99% | [4]; [18] 99% | [4]; at 50.0 µM 99.2% | [5]; at 11.0 µM 98% | [5]; at 33.0 µM 98% | [5]; [18] 98% | [5]; at 50.0 µM 99.2% | [5]; at 100.0 µM 98% | [6]; at 11.0 µM 99% | [6]; at 33.0 µM 98% | [6]; at 100.0 µM 98% | [7]; at 11.0 µM 99% | [7]; at 33.0 µM 99% | [7]; at 100.0 µM 98% | [8]; at 11.0 µM 99% | [8]; at 33.0 µM 98% | [8]; at 100.0 µM 98% | [9]; [18] 98% | [9]; at 50.0 µM 99.2% | [10]; at 11.0 µM 99% | [10]; at 33.0 µM 98% | [10]; at 100.0 µM 98%
inactive: [1]; [17] 26% | [2]; at 1.2 µM 6% | [2]; at 3.7 µM 13% | [3]; at 1.2 µM 8% | [3]; at 3.7 µM 11% | [4]; [17] 6% | [5]; at 1.2 µM -4% | [5]; at 3.7 µM 3% | [5]; [17] 10% | [6]; at 1.2 µM 7% | [6]; at 3.7 µM 24% | [7]; at 1.2 µM 12% | [7]; at 3.7 µM 23% | [8]; at 1.2 µM 25% | [8]; at 3.7 µM 53% | [9]; [17] 48% | [10]; at 1.2 µM 20% | [10]; at 3.7 µM 42%

O=S(=O)(c1cccc(C(F)(F)F)c1)N1c2ccccc2-n2cccc2C1c1cccnc1 (stereo not given)
active: [11]; at 11.0 µM 87% | [11]; at 33.0 µM 95% | [11]; at 100.0 µM 91% | [12]; at 33.0 µM 92% | [12]; at 100.0 µM 89% | [14]; at 11.0 µM 78% | [14]; at 33.0 µM 94% | [14]; at 100.0 µM 92% | [15]; at 11.0 µM 85% | [15]; at 33.0 µM 92% | [15]; [18] 96% | [15]; at 50.0 µM 90.5% | [15]; at 100.0 µM 87% | [1]; at 33.0 µM 92% | [1]; [18] 97% | [1]; at 50.0 µM 94.8% | [1]; at 100.0 µM 89% | [16]; [18] 98% | [16]; at 50.0 µM 96.8% | [3]; at 11.0 µM 74% | [3]; at 33.0 µM 94% | [3]; at 100.0 µM 90% | [4]; [18] 96% | [4]; at 50.0 µM 93.9% | [5]; at 33.0 µM 94% | [5]; [18] 96% | [5]; at 50.0 µM 94.7% | [5]; at 100.0 µM 90% | [6]; at 33.0 µM 93% | [6]; at 100.0 µM 91% | [7]; at 11.0 µM 70% | [7]; at 33.0 µM 93% | [7]; at 100.0 µM 88% | [8]; at 11.0 µM 73% | [8]; at 33.0 µM 92% | [8]; at 100.0 µM 89% | [10]; at 11.0 µM 85% | [10]; at 33.0 µM 93% | [10]; at 100.0 µM 89%
inactive: [11]; at 1.2 µM -23% | [11]; at 3.7 µM 7% | [12]; at 1.2 µM -22% | [12]; at 3.7 µM -8% | [12]; at 11.0 µM 55% | [13]; at 1.2 µM -73% | [13]; at 3.7 µM -45% | [13]; at 11.0 µM -54% | [13]; at 33.0 µM -57% | [13]; at 100.0 µM -46% | [14]; at 1.2 µM -43% | [14]; at 3.7 µM -16% | [15]; at 1.2 µM -15% | [15]; at 3.7 µM 5% | [15]; [17] 27% | [1]; at 1.2 µM -59% | [1]; at 3.7 µM -32% | [1]; [17] 31% | [1]; at 11.0 µM 56% | [16]; [17] 18% | [3]; at 1.2 µM -16% | [3]; at 3.7 µM -19% | [4]; [17] 22% | [5]; at 1.2 µM -27% | [5]; at 3.7 µM 1% | [5]; [17] 25% | [5]; at 11.0 µM 62% | [6]; at 1.2 µM -23% | [6]; at 3.7 µM -41% | [6]; at 11.0 µM 60% | [7]; at 1.2 µM -43% | [7]; at 3.7 µM -15% | [8]; at 1.2 µM -40% | [8]; at 3.7 µM -21% | [10]; at 1.2 µM -7% | [10]; at 3.7 µM 7%

C[C@H](CCC1=NC(C)(C)CO1)C1CCC2[C@@H]3C(O)C[C@@H]4CC(O)CC[C@]4(C)C3CC[C@@]21C (stereo not given in full)
active: [11]; at 33.0 µM 70% | [11]; at 100.0 µM 99% | [12]; at 100.0 µM 99% | [14]; at 33.0 µM 71% | [14]; at 100.0 µM 100% | [15]; at 33.0 µM 76% | [15]; [18] 95% | [15]; at 50.0 µM 99.4% | [15]; at 100.0 µM 99% | [1]; at 33.0 µM 84% | [1]; [18] 98% | [1]; at 50.0 µM 99.8% | [1]; at 100.0 µM 100% | [2]; at 33.0 µM 99% | [2]; at 100.0 µM 100% | [3]; at 100.0 µM 99% | [4]; [18] 96% | [4]; at 50.0 µM 97.9% | [5]; at 33.0 µM 79% | [5]; [18] 98% | [5]; at 50.0 µM 98.5% | [5]; at 100.0 µM 99% | [6]; at 33.0 µM 95% | [6]; at 100.0 µM 100% | [7]; at 33.0 µM 87% | [7]; at 100.0 µM 100% | [8]; at 33.0 µM 90% | [8]; at 100.0 µM 100% | [9]; [18] 98% | [9]; at 50.0 µM 99.4% | [10]; at 33.0 µM 96% | [10]; at 100.0 µM 99%
inactive: [11]; at 1.2 µM -3% | [11]; at 3.7 µM -5% | [11]; at 11.0 µM -9% | [12]; at 1.2 µM -3% | [12]; at 3.7 µM -5% | [12]; at 11.0 µM -11% | [12]; at 33.0 µM 37% | [13]; at 1.2 µM -4% | [13]; at 3.7 µM -3% | [13]; at 11.0 µM -3% | [13]; at 33.0 µM -4% | [13]; at 100.0 µM 25% | [14]; at 1.2 µM -7% | [14]; at 3.7 µM -8% | [14]; at 11.0 µM -9% | [15]; at 1.2 µM -3% | [15]; at 3.7 µM -4% | [15]; [17] 1% | [15]; at 11.0 µM -8% | [1]; at 1.2 µM -5% | [1]; at 3.7 µM -3% | [1]; [17] -2% | [1]; at 11.0 µM -6% | [2]; at 1.2 µM -4% | [2]; at 3.7 µM -4% | [2]; at 11.0 µM 1% | [3]; at 1.2 µM -6% | [3]; at 3.7 µM -12% | [3]; at 11.0 µM -11% | [3]; at 33.0 µM 62% | [4]; [17] 1% | [5]; at 1.2 µM -3% | [5]; at 3.7 µM -2% | [5]; [17] 0% | [5]; at 11.0 µM -10% | [6]; at 1.2 µM -4% | [6]; at 3.7 µM -7% | [6]; at 11.0 µM -12% | [7]; at 1.2 µM -3% | [7]; at 3.7 µM -6% | [7]; at 11.0 µM -6% | [8]; at 1.2 µM -3% | [8]; at 3.7 µM -4% | [8]; at 11.0 µM -6% | [9]; [17] -7% | [10]; at 1.2 µM -5% | [10]; at 3.7 µM -6% | [10]; at 11.0 µM -6%
